According to the supplement of paper PMC12669032:

Experiments:
Test in all cases: growth AUC relative to DMSO control (median of replicates) (fraction); higher = more growth (less inhibition), active = hit call of the paper
Settings in all cases: 20 µM; 24 h;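 active = AUC reduced over 20% with Padj below 0.05 in at least 2 of 3 replicates; inactive = otherwise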
Coprococcus comes = system: Coprococcus comes
In short: (§1)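 For each compound at 20 µM (1% DMSO), gut bacterial monocultures seeded at OD600 0.05 grew anaerobically in mGAM at 37 °C in round-bottom 96-well plates. Hourly OD600 readings over 24 h gave growth curves whose minimum OD was set to 0. Area under these curves was normalised to the plate median of solvent-only wells, or to row and column medians on the industrial chemical plate. Values are medians of three biological replicates grown on separate days.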

Escherichia coli ED1a = system: Escherichia coli ED1a
In short: as §1

Escherichia coli IAI1 = system: Escherichia coli IAI1
In short: as §1

Eubacterium rectale = system: Eubacterium rectale
In short: as §1

[1] = system: Fusobacterium nucleatum subsp. animalis
In short: as §1

Lactobacillus gasseri = system: Lactobacillus gasseri
In short: as §1

Lactobacillus paracasei = system: Lactobacillus paracasei
In short: as §1

Odoribacter splanchnicus = system: Odoribacter splanchnicus
In short: as §1

[2] = system: Parabacteroides distasonis
In short: as §1

Parabacteroides merdae = system: Parabacteroides merdae
In short: as §1

Measured: growth AUC

CCOP(=S)(OCC)Oc1nc(Cl)n(C(C)C)n1
inactive: Coprococcus comes 0.986 | Escherichia coli ED1a 1 | Escherichia coli IAI1 0.999 | Eubacterium rectale 0.886 | [1] 1.16 | Lactobacillus gasseri 0.952 | Lactobacillus paracasei 0.954 | Odoribacter splanchnicus 0.991 | [2] 0.917 | Parabacteroides merdae 0.974

Nc1c([N+](=O)[O-])ccc(Oc2ccccc2)c1Cl
inactive: Coprococcus comes 0.903 | Escherichia coli ED1a 1.01 | Escherichia coli IAI1 1.01 | Eubacterium rectale 0.887 | [1] 0.947 | Lactobacillus gasseri 1.02 | Lactobacillus paracasei 0.832 | Odoribacter splanchnicus 0.935 | [2] 0.951 | Parabacteroides merdae 0.912

CNC(=O)c1cc(C#N)cc(C)c1NC(=O)c1cc(Br)nn1-c1ncccc1Cl
inactive: Coprococcus comes 0.996 | Escherichia coli ED1a 1.01 | Escherichia coli IAI1 1.02 | Eubacterium rectale 0.972 | [1] 0.88 | Lactobacillus gasseri 1.12 | Lactobacillus paracasei 1.02 | Odoribacter splanchnicus 0.99 | [2] 1.02 | Parabacteroides merdae 0.983

O=c1[nH]c(Cl)c(Cl)cc1Cl
inactive: Coprococcus comes 0.998 | Escherichia coli ED1a 0.952 | Escherichia coli IAI1 0.983 | Eubacterium rectale 0.991 | [1] 1.04 | Lactobacillus gasseri 0.928 | Lactobacillus paracasei 0.984 | Odoribacter splanchnicus 0.942 | [2] 0.921 | Parabacteroides merdae 1.01

COC(=O)c1sccc1S(=O)(=O)NC(=O)Nc1nc(C)nc(OC)n1
inactive: Coprococcus comes 0.962 | Escherichia coli ED1a 0.97 | Escherichia coli IAI1 0.967 | Eubacterium rectale 1.14 | [1] 0.975 | Lactobacillus gasseri 0.859 | Lactobacillus paracasei 1.03 | Odoribacter splanchnicus 1.01 | [2] 0.969 | Parabacteroides merdae 0.973

COP(=S)(OC)Oc1ccc(S(=O)(=O)N(C)C)cc1
inactive: Coprococcus comes 0.984 | Escherichia coli ED1a 1 | Escherichia coli IAI1 0.985 | Eubacterium rectale 0.998 | [1] 0.894 | Lactobacillus gasseri 0.925 | Lactobacillus paracasei 0.935 | Odoribacter splanchnicus 0.977 | [2] 1.01 | Parabacteroides merdae 0.969

CCOP(=S)(Oc1ccc([N+](=O)[O-])cc1)c1ccccc1 (stereo not given)
inactive: Coprococcus comes 0.949 | Escherichia coli ED1a 1.04 | Escherichia coli IAI1 1.05 | Eubacterium rectale 1.02 | [1] 1.09 | Lactobacillus gasseri 1.04 | Lactobacillus paracasei 1.07 | Odoribacter splanchnicus 1.09 | [2] 0.947 | Parabacteroides merdae 0.99

C=C/C=C/CC1=C(C)C(OC(=O)[C@@H]2C(/C=C(\C)C(=O)OC)C2(C)C)CC1=O.C=C/C=C/CC1=C(C)[C@@H](OC(=O)[C@@H]2C(C=C(C)C)C2(C)C)CC1=O (stereo not given in full)
inactive: Coprococcus comes 0.953 | Escherichia coli ED1a 1.01 | Escherichia coli IAI1 0.966 | Eubacterium rectale 0.858 | [1] 1.04 | Lactobacillus gasseri 1.02 | Lactobacillus paracasei 0.864 | Odoribacter splanchnicus 0.985 | [2] 0.954 | Parabacteroides merdae 0.932

CSc1nnc(C(C)(C)C)c(=O)n1N
inactive: Coprococcus comes 1.07 | Escherichia coli ED1a 1.04 | Escherichia coli IAI1 1.01 | Eubacterium rectale 0.997 | [1] 1.03 | Lactobacillus gasseri 1.06 | Lactobacillus paracasei 1.03 | Odoribacter splanchnicus 1.05 | [2] 1.02 | Parabacteroides merdae 1.01

CNC(=O)/C(=N\OC)c1ccccc1Oc1ccccc1
inactive: Coprococcus comes 1.01 | Escherichia coli ED1a 1.01 | Escherichia coli IAI1 1 | Eubacterium rectale 0.963 | [1] 0.974 | Lactobacillus gasseri 1.05 | Lactobacillus paracasei 0.986 | Odoribacter splanchnicus 0.961 | [2] 1.02 | Parabacteroides merdae 0.99

CCC(C)(C)C(=O)OC1=C(c2ccc(Cl)cc2Cl)C(=O)OC12CCCCC2
inactive: Coprococcus comes 0.977 | Escherichia coli ED1a 0.966 | Escherichia coli IAI1 0.949 | Eubacterium rectale 0.906 | [1] 0.968 | Lactobacillus gasseri 0.928 | Lactobacillus paracasei 0.987 | Odoribacter splanchnicus 1.02 | [2] 0.861 | Parabacteroides merdae 0.968

O=P(O)(O)CCCl
inactive: Coprococcus comes 1.06 | Escherichia coli ED1a 1.02 | Escherichia coli IAI1 1.02 | Eubacterium rectale 1.22 | [1] 1.04 | Lactobacillus gasseri 0.975 | Lactobacillus paracasei 1.01 | Odoribacter splanchnicus 1.12 | [2] 1.01 | Parabacteroides merdae 1

Cc1ccc2nc3sc(=O)sc3nc2c1
inactive: Coprococcus comes 0.964 | Escherichia coli ED1a 0.969 | Escherichia coli IAI1 0.948 | Eubacterium rectale 1.02 | [1] 1.04 | Lactobacillus gasseri 0.915 | Lactobacillus paracasei 0.954 | Odoribacter splanchnicus 1.14 | [2] 0.924 | Parabacteroides merdae 0.954

O=C1c2ccccc2C(=O)N1SC(Cl)(Cl)Cl
inactive: Coprococcus comes 1.01 | Escherichia coli ED1a 0.996 | Escherichia coli IAI1 1.02 | Eubacterium rectale 1.06 | [1] 1.02 | Lactobacillus gasseri 1.01 | Lactobacillus paracasei 0.963 | Odoribacter splanchnicus 1.02 | [2] 1.06 | Parabacteroides merdae 1.05

CCc1cc(C)cc(CC)c1-c1c(OC(=O)C(C)(C)C)n2n(c1=O)CCOCC2
inactive: Coprococcus comes 0.964 | Escherichia coli ED1a 0.99 | Escherichia coli IAI1 0.976 | Eubacterium rectale 1.14 | [1] 1.1 | Lactobacillus gasseri 0.845 | Lactobacillus paracasei 1.03 | Odoribacter splanchnicus 1.03 | [2] 0.851 | Parabacteroides merdae 1.01

Cc1cccc(C)c1N(Cn1cccn1)C(=O)CCl
inactive: Coprococcus comes 0.992 | Escherichia coli ED1a 0.976 | Escherichia coli IAI1 0.952 | Eubacterium rectale 1.09 | [1] 1.1 | Lactobacillus gasseri 0.928 | Lactobacillus paracasei 0.997 | Odoribacter splanchnicus 1.06 | [2] 1.01 | Parabacteroides merdae 0.963

CC(C)=NOCCOC(=O)[C@@H](C)Oc1ccc(Oc2cnc3cc(Cl)ccc3n2)cc1
inactive: Coprococcus comes 0.94 | Escherichia coli ED1a 1.01 | Escherichia coli IAI1 1.01 | Eubacterium rectale 0.957 | [1] 0.864 | Lactobacillus gasseri 1.04 | Lactobacillus paracasei 0.974 | Odoribacter splanchnicus 0.931 | [2] 0.983 | Parabacteroides merdae 0.955

C=CCN(CC=C)C(=O)C(Cl)Cl
inactive: Coprococcus comes 1 | Escherichia coli ED1a 0.944 | Escherichia coli IAI1 0.986 | Eubacterium rectale 1.01 | [1] 0.965 | Lactobacillus gasseri 0.934 | Lactobacillus paracasei 0.999 | Odoribacter splanchnicus 1.02 | [2] 0.991 | Parabacteroides merdae 0.947
